# According to PubChem BioAssay (NCATS):
# Where “and” joins values, the source holds several entries; their conditions need not be identical. Equal values may be shown once. Records with an inconclusive call do not appear. Unmarked numbers belong to inactive results. Calls of active or inactive are those of the source. Calls follow the shape of the dose curve; as a rule, active = well fitted curve in the direction sought with a large enough effect; inconclusive = small, poorly fitted or top-dose-only effect, or another doubt; inactive = no such curve, though single readings can be large; an effect the other way counts as inactive or inconclusive.
# Tests used:
# [1] = target: Cellular tumor antigen p53 (Homo sapiens) (UniProt P04637); experiment: Primary qHTS for small molecule compounds that upregulate eGFP-tagged delta133p53alpha (in N-terminal) cells. (AID 2060322); conditions: NCI-H358 eGFP-delta133p53alpha fluorescence, 24 h; activation: stronger effect = higher value; also: nearly all actives have a fitted effect of over 75% in size; also: potency is read from the fitted curve at half-maximal effect;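 as to activation: series mostly up to about 56 µM; 0% = DMSO vehicle and 100% = reference activator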
# Method in brief: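 NCI-H358 cells pre-induced 24 h with 10 ng/ml doxycycline to express N-terminal eGFP-delta133p53alpha, then dosed 24 h at 37C without doxycycline; fixed, Hoechst-stained, GFP intensity by laser scanning cytometry, normalized to DMSO (0%) and 57.5 uM 5-azacytidine (100%).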
# [2] = target: Aldehyde dehydrogenase, mitochondrial (Homo sapiens) (UniProt P05091); experiment: qHTS for Inhibitors of the Aldehyde Dehydrogenase Family (ALDH2) Primary screen (AID 2061308);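 also: plate controls were vehicle for no effect and reference inhibitor for full effect; nearly all actives have a fitted effect of over 55% in size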
# [3] = target: Retinaldehyde dehydrogenase 3 (Homo sapiens) (UniProt P47895); experiment: qHTS for Inhibitors of the Aldehyde Dehydrogenase Family (ALDH1A3) Primary screen (AID 2061315);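 also: plate controls were DMSO vehicle for no effect and reference inhibitor for full effect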
# [4] = BET inhibitor-based combinations targeting novel dependencies in MECOM-rearranged (r) AML: SET-2 cell line (AID 2202231); conditions: SET-2 AML cells viability, CellTiter-Glo luminescence, 48 h; viability: stronger effect = lower value, concentration not given here; also: nearly all actives have a fitted effect of over 35% in size; also: potency is read from the fitted curve at half-maximal effect;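 as to viability: plate controls were DMSO treated cells for no effect and wells without cells for full effect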
# Method in brief: (§1)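 Luminescent ATP readout (CellTiter-Glo) after 48 hr drug exposure gives viability. Curves span 11 concentrations and are normalized to DMSO and empty wells. Activity is reported as area under the curve and its Z-transform within each cell line.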
# [5] = BET inhibitor-based combinations targeting novel dependencies in MECOM-rearranged (r) AML: OCI-AML3 cell line (AID 2202232); conditions: Potency: OCI-AML3 viability; also: nearly all actives have a fitted effect of over 35% in size; also: potency is read from the fitted curve at half-maximal effect;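 as to viability (% of control): series mostly up to about 46 µM; plate controls were DMSO vehicle wells for no effect and wells without cells for full effect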
# Method in brief: as §1
# [6] = BET inhibitor-based combinations targeting novel dependencies in MECOM-rearranged (r) AML: MV-4-11 cell line (AID 2202233); also: nearly all actives have a fitted effect of over 45% in size; also: potency is read from the fitted curve at half-maximal effect;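 as to viability, % of control: plate controls were DMSO for no effect and blank wells for full effect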
# Method in brief: (§2)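 Luminescent ATP readout (CellTiter-Glo, 15 min at room temperature) after 48 hr drug exposure gave viability. Dose-response curves, normalized to DMSO and empty-well controls, were summarized as area under the curve and its mean-centred Z-score.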
# [7] = BET inhibitor-based combinations targeting novel dependencies in MECOM-rearranged (r) AML: HNT-34 cell line (AID 2202234); also: nearly all actives have a fitted effect of over 35% in size; also: potency is read from the fitted curve at half-maximal effect;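 as to viability (% of control): plate controls were vehicle wells for no effect and cell-free wells for full effect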
# Method in brief: as §2
# [8] = BET inhibitor-based combinations targeting novel dependencies in MECOM-rearranged (r) AML: AML-191 cell line (AID 2202236; also: nearly all actives have a fitted effect of over 35% in size; also: potency is read from the fitted curve at half-maximal effect;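 as to viability (% of control): plate controls were vehicle wells for no effect and wells without cells for full effect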)
# Method in brief: as §1
# [9] = BET inhibitor-based combinations targeting novel dependencies in MECOM-rearranged (r) AML: AML-194 cell line (AID 2202237; also: nearly all actives have a fitted effect of over 40% in size; also: potency is read from the fitted curve at half-maximal effect;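 as to viability (% of control): plate controls were vehicle wells for no effect and wells without cells for full effect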)
# Method in brief: as §1
# [10] = BET inhibitor-based combinations targeting novel dependencies in MECOM-rearranged (r) AML: UCSD-AML1 cell line (AID 2202235); also: nearly all actives have a fitted effect of over 40% in size; also: potency is read from the fitted curve at half-maximal effect;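 as to viability (% of control): series mostly up to about 46 µM; plate controls were DMSO vehicle wells for no effect and blank wells for full effect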
# Method in brief: as §2
# Cellular tumor antigen p53 (Homo sapiens), sequence (P04637 whole entry, looked up): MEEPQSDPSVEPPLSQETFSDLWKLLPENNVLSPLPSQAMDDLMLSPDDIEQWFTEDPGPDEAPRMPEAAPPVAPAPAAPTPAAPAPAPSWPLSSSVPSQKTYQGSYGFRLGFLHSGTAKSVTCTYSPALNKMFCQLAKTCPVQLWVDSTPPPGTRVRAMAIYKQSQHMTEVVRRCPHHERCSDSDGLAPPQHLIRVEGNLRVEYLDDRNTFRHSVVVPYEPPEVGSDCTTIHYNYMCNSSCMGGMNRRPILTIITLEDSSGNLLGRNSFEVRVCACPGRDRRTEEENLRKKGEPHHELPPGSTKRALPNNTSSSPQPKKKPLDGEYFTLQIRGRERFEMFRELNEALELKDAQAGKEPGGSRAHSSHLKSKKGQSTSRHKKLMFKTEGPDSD
SMILES,Potency [1],Potency [2],Potency [3],Potency [4],Potency [5],Potency [6],Potency [7],Potency [8],Potency [9],activation [1],viability [4] [%],Potency [10],viability (% of control) [5],"viability, % of control [6]",viability (% of control) [7],viability (% of control) [9]
C=CC(=O)Nc1cccc(Sc2nc(Nc3ccc(N4CCN(C)CC4)cc3)ncc2Cl)c1,12 µM (active),inactive,inactive,11.8 µM (active),13.2 µM (active),2.95 µM (active),6.61 µM (active),10.5 µM (active),10.5 µM (active),,,,,,,
CCCCC(F)(F)[C@@]1(O)CC[C@H]2[C@H](CC(=O)[C@@H]2CCCCCCC(=O)O)O1,,inactive,inactive,,inactive,0.235 µM (active),inactive,inactive,inactive,-19.7%,108,inactive,,,,
CNC(=O)c1ccccc1Nc1nc(Nc2ccc3c(c2OC)CCC[C@@H](N2CCN(CCO)CC2)C3)ncc1Cl,9.53 µM (active),inactive,inactive,18.6 µM (active),inactive,inactive,inactive,inactive,inactive,,,,,,,
Cc1ccc(C(N)=O)cc1Nc1nccc(-c2cn(C(C)C)c3cnccc23)n1,10.9 µM (active),inactive,inactive,7.42 µM (active),7.42 µM (active),0.0833 µM (active),2.95 µM (active),5.25 µM (active),8.33 µM (active),,,4.68 µM (active),,,,
Cc1cccc(Nc2nc(N[C@@H]3CCCC[C@H]3N)ncc2C(N)=O)c1,,inactive,inactive,29.5 µM (active),16.6 µM (active),2.63 µM (active),18.6 µM (active),18.6 µM (active),16.6 µM (active),14.8%,,,,,,
O=C(O)[C@H](CC(=O)N1C[C@H]2CCCC[C@H]2C1)Cc1ccccc1,,inactive,inactive,,inactive,inactive,inactive,inactive,inactive,38.3%,105,inactive,,,,
COc1c(C)cc(NC(=O)c2nn(Cc3ccc(F)cc3)c3c2CN(C(=O)c2ccc[nH]2)C[C@]3(C)C(N)=O)cc1C,,inactive,inactive,,,,,,,0.333%,118,,113% [at 8.46 µM],114% [at 8.46 µM],105% [at 8.46 µM],108% [at 8.46 µM]
Nc1cccc(-c2cc3c(Oc4cccc(O)c4)ncnc3[nH]2)c1,,inactive,inactive,20.9 µM (active),13.2 µM (active),2.95 µM (active),0.468 µM (active),,5.9 µM (active),-3.57%,,8.33 µM (active),,,,
c1ccc2c(Oc3nc(Nc4ccc(N5CCOCC5)cc4)c4ncn(C5CCCCC5)c4n3)cccc2c1,,inactive,inactive,,inactive,7.42 µM (active),,inactive,inactive,9.2% and -7.64%,101,inactive,,,,
NC(=O)c1ccccc1Nc1ccnc(Nc2cccc(O)c2)n1,30.1 µM (active),inactive,inactive,5.9 µM (active),18.6 µM (active),0.662 µM (active),,5.25 µM (active),,,,1.66 µM (active),,,,
CCC(C)n1ncn(-c2ccc(N3CCN(c4ccc(OC[C@H]5CO[C@](Cn6cncn6)(c6ccc(Cl)cc6Cl)O5)cc4)CC3)cc2)c1=O (some centres not stated),,inactive,inactive,,6.45 µM (active),,inactive,7.23 µM (active),inactive,10% and -7.18% and -11.6%,101,inactive,,,,
COc1ccc(-c2c(-c3ccc(O)cc3O)n[nH]c2C)cc1,,inactive,inactive,,inactive,inactive,,inactive,inactive,-3.77%,84,,,,,
Cn1ncc2cc(-c3cnc(N)c(Cl)c3N3CCC4(CCNC4=O)CC3)ccc21,,inactive,inactive,,inactive,5.25 µM (active),,0.296 µM (active),,-11.6%,103,10.5 µM (active),,,,
O=c1ccn([C@@H]2O[C@H](CO)[C@@H](O)[C@H]2O)c(=O)[nH]1,,inactive,inactive,,inactive,,inactive,inactive,inactive,10.3%,115,inactive,,,,
Cc1cc(C(C)Nc2ccccc2)c2nc(N3CCOCC3)cc(=O)n2c1 (configuration not stated),,inactive,inactive,,2.63 µM (active),,16.6 µM (active),18.6 µM (active),23.5 µM (active),9.6% and -9.82%,91.4,16.6 µM (active),,,,
O=C(NOCC1CC1)c1ccc(F)c(F)c1Nc1ccc(I)cc1Cl,,inactive,inactive,23.5 µM (active),0.296 µM (active),7.42 µM (active),,11.8 µM (active),,13% and 35.6% and 22.3%,,16.6 µM (active),,,,
